Screens deposited in PubChem BioAssay by Broad Institute.
DUX4 txn inh: blocks DUX4-driven transcriptional activation | 293T-iDUX4 ZSCAN4-Gaussia luciferase reporter, 24 h; active compounds read low | activity change, negative = inhibition, % (test concentration not listed) | hit rate 0.8% among 37,000;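 active means mean inhibition of at least 10% in the main channel, exceeding the control channel by a set limit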
Of the large screens only hits and unclear results are named; the others gave an inactive call; ! = not active in a repeat. This excerpt belongs to a sample that is enriched for hits.

CO[C@@H]1CN(C)C(=O)c2cc(NC(=O)Nc3ccc4c(c3)OCO4)ccc2OC[C@@H](C)N(C(C)=O)C[C@H]1C	none
Cc1ccccc1-c1ccc(C2[C@@H]3CN(C(=O)C4CCOCC4)C[C@H]2N3)cc1 (some centres undefined)	none
CN(C)CCCNC(=O)[C@@H]1[C@@H](CO)[C@@H]2Cn3c(ccc(C4=CCCCC4)c3=O)[C@H]1N2Cc1cocn1	none
CCCC#Cc1ccc2c(c1)[C@@H]1[C@@H](CCN1C(=O)CC1CC1)[C@@H](CO)N2C	none
O=S(=O)(c1ccc(F)cc1)N1CCCCN2[C@H](C1)[C@@H](c1ccc(C#CC3CC3)cc1)[C@@H]2CO	none
COc1ccc(C#Cc2ccc3c(c2)[C@@H]2[C@@H](CCN2C(=O)c2cccc(F)c2)[C@@H](CO)N3)cc1	none
C[C@H](O)C#Cc1ccc([C@H]2[C@H]3CN(S(=O)(=O)c4ccccc4)CCCCN3[C@H]2CO)cc1	none
O=C(c1cccc(F)c1)N1CC[C@@H]2[C@H]1c1cc(C#Cc3ccc(F)cc3)ccc1N[C@@H]2CO	DUX4 txn inh -14
O=C(c1ccc(F)cc1)N1CC[C@@H]2[C@@H](CO)Nc3ccc(C#Cc4ccc(F)cc4)cc3[C@@H]21	DUX4 txn inh -52
Cn1cnc(S(=O)(=O)N2C[C@@H](O)COC[C@@H]3O[C@H](CC(=O)NCc4cccc(F)c4)CC[C@H]32)c1	none
C[C@@H]1CCCCO[C@H](CN(C)S(=O)(=O)c2ccc(Cl)cc2)[C@@H](C)CN([C@@H](C)CO)C(=O)c2cc(NS(=O)(=O)c3cn(C)cn3)ccc2O1	none
Cc1noc(C)c1S(=O)(=O)N(C)C[C@@H]1Oc2ccc(NS(=O)(=O)c3cn(C)cn3)cc2CC(=O)N([C@H](C)CO)C[C@@H]1C	none
C[C@@H]1CN([C@H](C)CO)C(=O)c2cc(NS(=O)(=O)c3cccs3)ccc2O[C@H]1CN(C)Cc1ccc(C(=O)O)cc1	none
Cc1ccccc1-c1ccc([C@@H]2[C@@H](CO)N3C(=O)CN(S(C)(=O)=O)C[C@@H]23)cc1	none
O=C(Cc1ccccc1)N1CC[C@H]2[C@H](CO)Nc3ccc(C#Cc4cccc(F)c4)cc3[C@H]21	none
O=C(c1cccc(F)c1)N1C[C@@H]2[C@H](c3ccccc31)[C@@H](CO)N2C(=O)C1CCOCC1	none
COc1ccccc1NC(=O)N[C@@H]1CC[C@@H](CCn2cc(-c3cccnc3)nn2)O[C@@H]1CO	none
COc1ccc(-c2ccc(C3[C@@H]4CN(S(=O)(=O)c5ccccc5C)C[C@H]3N4)cc2)cc1 (some centres undefined)	DUX4 txn inh -42!
O=C(c1cnccn1)N1C[C@@H]2N[C@H](C1)C2c1ccc(/C=C/c2ccccc2)cc1 (some centres undefined)	none
COCC#Cc1ccc([C@@H]2[C@H]3CN(Cc4cccnc4)CCCCN3[C@H]2CO)cc1	none
COc1ccc2c3c([nH]c2c1)[C@H](CO)N(Cc1ccccc1F)CC31CN(C)C1	none
CCCNC(=O)N1CC(=O)N2[C@H](CO)[C@@H](c3ccc(C#Cc4cccc(F)c4)cc3)[C@@H]2C1	none
COc1ccc(NC(=O)N2C[C@@H]3N[C@H](C2)C3c2ccc(-c3ccncc3)cc2)cc1 (some centres undefined)	none
CN1c2ccc(C#Cc3ccccc3F)cc2[C@H]2[C@H](CCN2C(=O)c2cnccn2)[C@H]1CO	DUX4 txn inh -29
CC(C)C(=O)Nc1ccc2c(c1)C(=O)N(C)[C@H]1CC[C@H](CC(=O)NCCCN(C)C)O[C@H]1CO2	none
C[C@H]1CN([C@@H](C)CO)C(=O)c2cc(C3=CCCC3)cnc2O[C@@H]1CN(C)C(=O)c1ccc2c(c1)OCO2	none
Cc1ccccc1S(=O)(=O)N(C)C[C@H]1OCc2ccccc2-c2c(n(C)c3ccccc23)C(=O)N([C@H](C)CO)C[C@@H]1C	DUX4 txn inh -35
O=C1CN(S(=O)(=O)c2ccccc2)C[C@@H]2[C@H](c3ccc(Br)cc3)[C@H](CO)N12	none
CN(C)C(=O)[C@@H]1[C@@H](CO)[C@@H]2Cn3c(ccc(C4=CCCCC4)c3=O)[C@@H]2N1Cc1ccc2c(c1)OCO2	DUX4 txn inh -15
Cc1ccccc1S(=O)(=O)N1CCCCN2[C@H](C1)[C@@H](c1ccc(-c3cccc(F)c3)cc1)[C@@H]2CO	none
O=C(CC(F)(F)F)N1C[C@@H]2[C@H](c3ccccc31)[C@H](CO)N2C(=O)Cc1cccnc1	none
CN(C)C(=O)c1cccc(-c2ccc([C@@H]3[C@H](CO)N4CCCCN(C(=O)C5CCC5)C[C@@H]34)cc2)c1	none
O=C(Cc1ccccc1)N1CC[C@H]2[C@H](CO)Nc3ccc(C#Cc4ccccc4)cc3[C@H]21	none
CC(C)C#Cc1ccc2c(c1)O[C@H](CN(C)C(=O)c1ccncc1)[C@@H](C)CN([C@@H](C)CO)S2(=O)=O	none
C/C=C/c1ccc(C2[C@@H]3CN(S(=O)(=O)c4ccccc4F)C[C@H]2N3)cc1 (some centres undefined)	none
O=C(C1CC1)N1CCCCN2[C@H](CO)[C@H](c3ccc(C#CC4CCCC4)cc3)[C@H]2C1	none
Cc1cccc(-c2ccc([C@H]3[C@@H](CO)N4CCCCN(S(=O)(=O)c5ccccc5F)C[C@@H]34)cc2)c1	none
COc1ccc2c3c(n(C)c2c1)[C@@H](CO)N(C(=O)Nc1ccc(F)cc1)CC31CN(C(=O)NC2CCCC2)C1	none
CC(C)CC#Cc1ccc([C@@H]2[C@H]3CN(S(=O)(=O)Cc4ccccc4)CCCCN3[C@H]2CO)cc1	none
COc1ccc2c3c(n(C)c2c1)[C@@H](CO)N(C(=O)NC(C)C)CC31CCN(CC2CCCCC2)CC1	none
Cc1cccc(S(=O)(=O)N(C)C[C@H]2OCc3cn(nn3)CCCC(=O)N([C@H](C)CO)C[C@H]2C)c1	none
CO[C@@H]1CN(C)C(=O)c2cc(NC(=O)Nc3cccc(F)c3)ccc2OC[C@H](C)N(C(=O)C2CC2)C[C@H]1C	none
CC(C)C#Cc1ccc([C@@H]2[C@H]3CN(C(=O)c4ccc(F)cc4)CCCCN3[C@H]2CO)cc1	DUX4 txn inh -26
CN1c2ccc(-c3ccccc3F)cc2[C@@H]2[C@@H](CCN2C(=O)c2ccccn2)[C@H]1CO	none
O=C(Nc1ccc(F)cc1)N1CCCCN2[C@H](C1)[C@H](c1ccc(C#CC3CC3)cc1)[C@@H]2CO	none
COc1ccc(S(=O)(=O)Nc2cccc3c2O[C@H](CN(C)S(=O)(=O)c2cn(C)cn2)[C@H](C)CN([C@H](C)CO)C3=O)cc1	none
O=C(C[C@@H]1CC[C@@H]2[C@H](COC[C@H](O)CN2C(=O)c2cnccn2)O1)NCc1ccc(Oc2ccccc2)cc1	none
CC(C)CC#Cc1ccc([C@@H]2[C@H]3CN(S(=O)(=O)c4ccc(F)cc4)CCCCN3[C@H]2CO)cc1	DUX4 txn inh -22
C[C@H]1CCCCO[C@H](CN(C)C(=O)CCCN(C)C)[C@@H](C)CN([C@@H](C)CO)C(=O)c2cc(N(C)C)ccc2O1	none
COc1cccc(S(=O)(=O)Nc2ccc3c(c2)C(=O)N(C)C[C@H](OC)[C@@H](C)CN(Cc2ccccc2F)[C@H](C)CO3)c1	none
C[C@@H]1CN([C@H](C)CO)C(=O)c2c(c3ccccc3n2C)-c2ccccc2CO[C@H]1CN(C)S(C)(=O)=O	none
C[C@@H]1CN([C@@H](C)CO)C(=O)c2cccc(NC(=O)C3CCCCC3)c2O[C@H]1CN(C)S(C)(=O)=O	none
CCCNC(=O)[C@@H]1[C@@H](CO)[C@@H]2Cn3c(ccc(-c4ccccc4F)c3=O)[C@H]1N2C(C)=O	none
COc1ccc(C#Cc2ccc3c(c2)[C@H]2[C@H](CCN2C(=O)c2cccc(F)c2)[C@@H](CO)N3)cc1	none
O=S(=O)(c1ccccc1)N1CCCCN2[C@H](C1)[C@H](c1ccc(C#Cc3cccnc3)cc1)[C@@H]2CO	DUX4 txn inh -45
